Inconclusive results are not listed. Where a call stands in place of a potency, no number is given. Calls of active or inactive are those of the source. The call rests on the fitted dose curve; in most records, active means well fitted inhibition curve with a large enough effect; inconclusive means small, poorly fitted or top-dose-only effect; inactive means flat fitted curve, though single readings scatter.
Each molecule was assayed against Calcium and integrin-binding protein 1 (Homo sapiens) (UniProt Q99828) (assay: Primary qHTS for Identification of Calcium Integrin Binding Protein 1 (CIB1) Competitor (AID 1508620; further: top concentration of the series differs between compounds)). Conditions: CIB1-GST / FITC-alphaIIb peptide fluorescence polarization; series mostly up to 114 µM.
How it was run: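 Fluorescence polarization competition: GST-tagged CIB1 (1 uM final) preincubated with compound 15 min at room temperature, then FITC-labelled alphaIIb peptide (100 nM final) added. After 15 min at room temperature, polarization read at Ex 480/Em 540.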

Calcium and integrin-binding protein 1 (Homo sapiens), sequence (Q99828 whole entry, looked up): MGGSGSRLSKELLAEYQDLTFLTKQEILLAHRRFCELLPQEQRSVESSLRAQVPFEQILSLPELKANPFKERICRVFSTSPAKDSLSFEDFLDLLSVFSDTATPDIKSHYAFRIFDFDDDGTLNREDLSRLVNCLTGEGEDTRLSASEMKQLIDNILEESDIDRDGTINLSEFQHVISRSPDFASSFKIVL

| Structure (SMILES) | Potency |
| --- | --- |
| Nc1ccc(S(=O)(=O)N2CCN(S(=O)(=O)c3c(F)cccc3F)CC2)cc1 | inactive |
| O=C(CSc1ccccc1)Nc1nnc(COc2ccc(Cl)cc2)s1 | inactive |
| O=C(OCC#CCSc1nnc(-c2ccc3ccccc3c2)o1)c1ccsc1 | inactive |
| CC(=O)Nc1sc2c(c1-c1ccc3c(c1)OCCO3)CCNC2 | inactive |
| COc1ccc(NS(=O)(=O)c2ccccc2C(=O)O)cc1 | inactive |
| Cc1ccc(N2CCC(CNc3nc(-c4ccccc4C(C)C)ncc3C)CC2)cn1 | inactive |
| COc1ccc(N2C[C@]34C=C[C@H](O3)C(C(=O)O)C4C2=O)cc1 (stereo partly specified) | inactive |
| Fc1ccccc1-c1nc(-c2ccc(-c3nn[nH]n3)cc2)no1 | inactive |
| CC(=O)c1ccc(N2CCN(C(=O)c3ccc4c(c3)CC(=O)N4)CC2)cc1 | inactive |
| Cc1cc(-c2nnc3n2CCCCCC3)c(C)n1-c1ccccc1 | inactive |
| CCC(C)N(C)C(=O)Cn1nc(-c2ccc(C)cc2)ccc1=O (stereo unspecified) | inactive |
| COC(=O)C1CCN(C(=O)c2ccc3c(c2)ncn3-c2cccc(C)c2)CC1 | inactive |
| O=C(OCC#CCSc1nnc(-c2cccc3ccccc23)o1)c1cccc(F)c1 | inactive |
| Cc1c(C(=O)OCC2CC2)[nH]c2c1C(=O)CC(c1ccco1)C2 (stereo unspecified) | inactive |
| Cc1ccc(OCCn2c(CCNC(=O)c3ccco3)nc3ccccc32)cc1 | inactive |
| O=C(OCC#CCSc1nnc(-c2ccco2)o1)c1ccc(F)cc1 | inactive |
| CN(C)c1ccc(-c2cc(O)c3ncccc3c2)cc1 | inactive |
| c1nc(NCC2CCCO2)c2ccc(-c3ccc4c(c3)OCO4)cc2n1 (stereo unspecified) | inactive |
| CN(C)c1ccc2nc(NC(=S)N3CCN(c4cccc(C(F)(F)F)c4)CC3)sc2c1 | inactive |
| Cc1ccc(-c2nn3c(C)nnc3s2)cc1NCc1ccc(-c2cccc(Cl)c2)o1 | inactive |
| O=S(=O)(c1ccc2c(c1)OCCO2)N1CCN(S(=O)(=O)c2ccccn2)CC1 | inactive |

Reference: PubChem BioAssay (NCATS)
